Screening data deposited in PubChem BioAssay by National Center for Advancing Translational Sciences (NCATS).
D1 antagonist: human D1 dopamine receptor antagonism; P21728; HEK293 TREx D1 cells, calcium flux, dopamine EC80; active compounds read low; activity change, negative = inhibition, % at 10 µM; 360,000 compounds, 3.2% hits; AID 504652; in the data active means activity change below about -30%
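Cells carrying a force-coupled, tetracycline-inducible human D1 receptor report calcium flux. Each well gets a 10 s baseline, compound with 180 s monitoring, then an EC80 dopamine stimulus with a second 180 s kinetic read.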
USP1-UAF1 inh: inhibitors of human USP1/UAF1 deubiquitinase. 390,000 compounds, 0.23% hits. recombinant USP1/UAF1, Ub-Rhodamine cleavage fluorescence. O94782. Potency, µM (doses to about 57.1 µM), usual class: inhibitors. AID 743255; active means well fitted inhibition curve with a large enough effect; inconclusive means small, poorly fitted or top-dose-only effect; inactive means no such curve, though single readings can be large or run the other way; further: nearly all actives have a fitted effect of over 60% in size
Target sequence (O94782 whole entry, looked up): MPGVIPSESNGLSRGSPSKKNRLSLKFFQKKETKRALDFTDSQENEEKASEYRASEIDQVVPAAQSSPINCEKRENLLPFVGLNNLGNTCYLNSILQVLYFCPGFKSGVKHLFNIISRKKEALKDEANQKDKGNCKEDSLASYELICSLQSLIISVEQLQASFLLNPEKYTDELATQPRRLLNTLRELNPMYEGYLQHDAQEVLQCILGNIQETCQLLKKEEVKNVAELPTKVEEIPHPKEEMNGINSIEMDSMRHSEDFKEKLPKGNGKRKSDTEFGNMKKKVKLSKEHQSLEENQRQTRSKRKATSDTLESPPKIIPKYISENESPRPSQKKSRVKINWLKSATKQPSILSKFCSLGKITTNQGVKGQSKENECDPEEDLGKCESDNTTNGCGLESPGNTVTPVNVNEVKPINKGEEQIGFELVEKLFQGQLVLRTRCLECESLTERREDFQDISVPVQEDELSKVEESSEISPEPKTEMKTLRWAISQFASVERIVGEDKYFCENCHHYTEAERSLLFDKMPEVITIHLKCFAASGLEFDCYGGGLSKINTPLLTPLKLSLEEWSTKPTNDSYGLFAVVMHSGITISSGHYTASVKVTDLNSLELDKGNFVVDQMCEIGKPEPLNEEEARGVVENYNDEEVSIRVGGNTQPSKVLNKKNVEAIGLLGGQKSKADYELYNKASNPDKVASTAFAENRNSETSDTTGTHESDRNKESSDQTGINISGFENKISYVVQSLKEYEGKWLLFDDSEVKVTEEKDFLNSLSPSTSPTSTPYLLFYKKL
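USP1/UAF1 complex at 1 nM was preincubated with compound for 15 min at room temperature, then Ub-Rho substrate (150nM final) was added. Fluorescence (480/540 nm) was read kinetically, 6 reads every 60 seconds.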
D1 ag: human D1 receptor agonism; 360,000 compounds, 1% hits; P21728; activation, % at 2 µM; HEK293 T-REx D1 cells, calcium flux, agonist mode; AID 504660
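Inducible HEK293 T-REx D1 cells, force-coupled to calcium signalling, were plated at 4000 cells/well with tetracycline and held overnight at 30 C. After no-wash calcium dye loading, compound-evoked calcium rise over 180 s flagged agonists.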
TRHR agonist: activates the human TRH receptor; P34981; TRHR cells, calcium flux fluo-8, FDSS agonist mode; activation, % at 2 µM; 360,000 compounds, 0.18% hits
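Agonist-mode FDSS calcium read (Ex 480/Em 530, 1 s cycles) in 1536-well TRHR cells with fluo-8 dye, after 10-cycle baseline and 23 nL compound addition; TRH at EC20 (10 nM final) added afterwards for the enhancer phase.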
D1 PAM: human D1 dopamine receptor positive modulation. 360,000 compounds, 0.036% hits. AID 504651. potentiation, % at 10 µM. P21728. HEK293 TREx D1 cells, calcium flux, dopamine EC20 potentiation; in the data active means potentiation above about 30%
TRHR enhancer: allosteric enhancers of human TRH receptor; AID 493056; TRHR cells, fluo-8 calcium fluorescence, EC20 TRH enhancement; 360,000 compounds, 0.66% hits; enhancement, % at 2 µM; in the data active means enhancement above about 30%
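Enhancer read-out: after compound pinning and an initial kinetic agonist-mode read, an EC20 of TRH (10 nM final) was injected and fluo-8 calcium signal (Ex 480/Em 530) followed at 1 s/cycle for 100 cycles in TRHR-expressing cells.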
Large screens that a line does not name were inactive; ! = a repeat was not active. Hits are enriched below; roughly 4.4% of the tested compounds scored in any of these assays. Unless noted, no stated cut-off is given here; in the data, active means activation above about 30%; inactive means the rest.

O=C(O)c1ccccc1C(=O)Nc1ccc(Oc2cccc(C(F)(F)F)c2)nc1	none
CCOc1ccc(S(=O)(=O)Nc2nc3ccccc3nc2-n2ccc(=NC(=O)c3ccccc3C)cc2)cc1	D1 ag 62
C(#CCN1CCC(Cc2ccccc2)CC1)COCCOCc1ccccc1	D1 antagonist -35
Cc1cccc(C)c1NC(=O)c1cccc(N2C(=O)C3CCC(C)CC3C2=O)c1 (configuration not stated)	none
Cc1cc(NC(=O)c2ccccc2)n(C(C)(C)C)n1	D1 antagonist -33
Cc1ccc(C(=O)NC(=S)NNC(=O)c2ccccc2)cc1	D1 antagonist -41.8, D1 ag 200.0, TRHR agonist 30.6
Cc1cc(C(=O)N2CCC(Cc3ccccc3)CC2)ccc1[N+](=O)[O-]	D1 antagonist -32
O=C(/C=C/c1ccccc1[N+](=O)[O-])N1CCN(c2ccccc2F)CC1	D1 antagonist -67.9
O=C(Nc1ccc(C(F)(F)F)cc1)N1CCN(c2ccnc3cc(Cl)ccc23)CC1	D1 antagonist -37
Cc1ccc(-c2nnc(Nc3ccc(Cl)c(Cl)c3)c3ccccc23)cc1S(=O)(=O)NCCO	D1 antagonist -49
CC(=O)c1ccc(NC(=O)C2CCC(CNS(=O)(=O)c3ccc4c(c3)CCCC(=O)N4)CC2)cc1 (configuration not stated)	none
COc1ccc(NC(=O)CSc2ccc3c4c(cccc24)C(=O)c2ccccc2-3)cc1	USP1-UAF1 inh 25.1µM (no result: D1 antagonist, D1 ag, TRHR agonist, D1 PAM, TRHR enhancer)
CN(O)C(=O)Nc1ccc([N+](=O)[O-])cc1	none
Cc1ccc(NC(=O)Cn2cc(C(=O)c3ccco3)c3ccccc32)cc1C	none
Cn1cc(CNCc2cn(C)nc2-c2ccc(C3CCCCC3)cc2)cn1	D1 antagonist -38.2
COc1cc2c(cc1OC)C1O[C@](CCCCN3C(=O)c4ccccc4C3=O)(C2)OC2=C1C(=O)OC1(CCCCC1)C2	none (no result: USP1-UAF1 inh)
Cc1cc(Nc2ccc(F)cc2)n2c(nc3ccccc32)c1C#N	none
Cc1ccc2c(c1)c(=O)c1ccccc1n2CCCC(=O)Nc1ccc(C)c(F)c1	D1 antagonist -48
CCc1ccccc1N(C)C(=O)Cn1cnc2sc(C)c(S(=O)(=O)N3CCC(C)CC3)c2c1=O	none
Cc1ccc(CN(C(=O)c2ccccc2Br)C2CCS(=O)(=O)C2)o1 (configuration not stated)	none
Cc1ccccc1C(=O)NNC(=S)NC(=O)c1ccccc1	D1 antagonist -37.3, D1 ag 279.3, TRHR agonist 58.9
N#CC(C(=O)NCc1ccccc1)c1nc2ccccc2nc1N1CCCC1 (configuration not stated)	USP1-UAF1 inh inconclusive
CCCCNC1=CC(=O)C(NCCCC)=CC1=O	none (no result: D1 antagonist, D1 ag, TRHR agonist, D1 PAM, TRHR enhancer)
COc1cc2nc(CN3CCN(S(=O)(=O)c4c(F)cccc4F)CC3)[nH]c(=O)c2cc1OC	D1 antagonist -32 (no result: D1 PAM)
COc1ccccc1N1CCN(C(=O)C2C3C=CC4(CN(Cc5ccccc5Cl)C(=O)C24)O3)CC1 (configuration not stated)	D1 antagonist -35
COc1ccc(Cn2c(=O)c3cccnc3n(Cc3ccc([N+](=O)[O-])cc3)c2=O)cc1	none
Cc1ccc2c(c1)c1c(c(=O)n(Cc3ccccc3)c(=O)n1Cc1cccc(C(F)(F)F)c1)n2C	none
Cc1ccccc1CNC(=O)CN(c1cccc([N+](=O)[O-])c1)S(C)(=O)=O	none
CC1=C(C(=O)Nc2cccnc2)C(c2ccccc2)n2nc(SCc3ccccc3Cl)nc2N1 (configuration not stated)	none
O=C1NC(=O)C(=Cc2ccccc2)N1	none (no result: D1 antagonist, D1 ag, TRHR agonist, D1 PAM, TRHR enhancer)
Cc1nn(C)c2c1c(C(F)(F)F)cc(=O)n2CC(=O)NC(C)(C)C	none
OC(c1cc(C(F)(F)F)nc2c(C(F)(F)F)cccc12)C1CCCCN1 (configuration not stated)	D1 ag 160, D1 PAM 34
Cc1ccc2sc(N(CCN(C)C)C(=O)c3ccc4ccccc4c3)nc2c1C	none
CCOC(=O)c1nn(-c2ccccc2)c(=O)c2c(N)scc12	USP1-UAF1 inh 17.8µM
CCCCOc1ccc(Br)cc1CSC(=N)N	D1 ag 62
O=C(O)c1ccc(Cn2nnc3sc4c(c3c2=O)CCCC4)cc1	D1 antagonist -30.3
O=c1c2cc3c(cc2nc2sc(Nc4ccc(F)c(Cl)c4)nn12)OCO3	D1 ag 54.8
O=C(NCCN1CCOCC1)c1cc(-c2ccc(Cl)cc2Cl)on1	D1 antagonist -34.4
CCN1CCN(c2ccc(NC(=O)c3cccnc3)cc2Cl)CC1	none
COc1cccc(N2CCN(C(=O)CN3CCSc4ccccc43)CC2)c1	none
CCCn1c(=N)c(C(=O)NC2CCCCC2)cc2c(=O)n3cc(C)ccc3nc21	none
Cc1coc2cc3oc(=O)c4c(c3cc12)CCCC4	D1 antagonist -45
CCCC(=O)N1CCN(c2ccc(NC(=O)c3cc4ccccc4o3)cc2Cl)CC1	D1 antagonist -46.9
Cc1sc(NC(=O)CSc2nnnn2C2CCCCC2)c(C#N)c1C	D1 antagonist -33.5
Cc1ccc(S(=O)(=O)Nc2cc(=O)[nH]c(SCc3ccccc3Cl)n2)cc1	D1 antagonist -32
CCOc1cccc(CC(=O)N2CCc3c([nH]c4ccccc34)C2c2ccc(Cl)cc2)c1OCC (configuration not stated)	D1 antagonist -86
O=C(CCn1cnnn1)N1CCCC(Nc2ccc(F)cc2)C1 (configuration not stated)	D1 antagonist -35.2
CCOc1ccc(S(=O)(=O)NCCc2csc(-c3ccc(Cl)cc3)n2)cc1	none
COC(=O)c1nnn(CC(=O)NC(=O)Nc2ccccc2F)c1C(=O)OC	USP1-UAF1 inh inconclusive, TRHR enhancer 31!
Cc1ccc(C)c(NC(=S)NNC(=O)c2ccco2)c1	D1 antagonist -35.3
CC(=O)Nc1ccc(NC(=O)C2CCN(c3c(NC(C)=O)c(C)nn3-c3ccccc3)CC2)cc1	D1 antagonist -36
Cc1ccc(-c2nnc(Nc3ccc4c(c3)OCO4)c3ccccc23)cc1S(=O)(=O)NCCO	D1 antagonist -34
Cc1ccc(N=Cc2cc(Cc3ccccc3Cl)cc([N+](=O)[O-])c2O)c(O)c1	USP1-UAF1 inh 18µM
O=C(Cn1ncc2c3ccccc3n(Cc3ccc(Cl)cc3)c2c1=O)NCc1cccs1	USP1-UAF1 inh inconclusive
COc1ccc(OC)c(NC(=O)c2cc3c(s2)-c2ccccc2SC3)c1	none
Cc1ccc(S(=O)(=O)NCCc2nnc3ccc(SCC(=O)Nc4c(C)cc(C)cc4C)nn23)cc1	USP1-UAF1 inh inconclusive
O=C(CNC(=O)C1COc2ccccc2O1)N/N=C\c1ccc(Cl)cc1 (configuration not stated)	D1 antagonist -36
O=C(COc1ccc([N+](=O)[O-])cc1)Nc1ccncc1	none
